Consider 35 compounds from PubChem BioAssay AID1671202 (University of Kansas High Throughput Screening Laboratory, 2021).

Screen size: about 190,000 compounds; about 6,900 (3.6%) were called active. The sample holds actives, similar compounds and a random draw of the others, so the mix is not that of the screen. Rule as the data show it: active = inhibition above about 50%; inactive = the rest.

Huntingtin (Homo sapiens), sequence (P42858 whole entry, looked up, stated change not applied): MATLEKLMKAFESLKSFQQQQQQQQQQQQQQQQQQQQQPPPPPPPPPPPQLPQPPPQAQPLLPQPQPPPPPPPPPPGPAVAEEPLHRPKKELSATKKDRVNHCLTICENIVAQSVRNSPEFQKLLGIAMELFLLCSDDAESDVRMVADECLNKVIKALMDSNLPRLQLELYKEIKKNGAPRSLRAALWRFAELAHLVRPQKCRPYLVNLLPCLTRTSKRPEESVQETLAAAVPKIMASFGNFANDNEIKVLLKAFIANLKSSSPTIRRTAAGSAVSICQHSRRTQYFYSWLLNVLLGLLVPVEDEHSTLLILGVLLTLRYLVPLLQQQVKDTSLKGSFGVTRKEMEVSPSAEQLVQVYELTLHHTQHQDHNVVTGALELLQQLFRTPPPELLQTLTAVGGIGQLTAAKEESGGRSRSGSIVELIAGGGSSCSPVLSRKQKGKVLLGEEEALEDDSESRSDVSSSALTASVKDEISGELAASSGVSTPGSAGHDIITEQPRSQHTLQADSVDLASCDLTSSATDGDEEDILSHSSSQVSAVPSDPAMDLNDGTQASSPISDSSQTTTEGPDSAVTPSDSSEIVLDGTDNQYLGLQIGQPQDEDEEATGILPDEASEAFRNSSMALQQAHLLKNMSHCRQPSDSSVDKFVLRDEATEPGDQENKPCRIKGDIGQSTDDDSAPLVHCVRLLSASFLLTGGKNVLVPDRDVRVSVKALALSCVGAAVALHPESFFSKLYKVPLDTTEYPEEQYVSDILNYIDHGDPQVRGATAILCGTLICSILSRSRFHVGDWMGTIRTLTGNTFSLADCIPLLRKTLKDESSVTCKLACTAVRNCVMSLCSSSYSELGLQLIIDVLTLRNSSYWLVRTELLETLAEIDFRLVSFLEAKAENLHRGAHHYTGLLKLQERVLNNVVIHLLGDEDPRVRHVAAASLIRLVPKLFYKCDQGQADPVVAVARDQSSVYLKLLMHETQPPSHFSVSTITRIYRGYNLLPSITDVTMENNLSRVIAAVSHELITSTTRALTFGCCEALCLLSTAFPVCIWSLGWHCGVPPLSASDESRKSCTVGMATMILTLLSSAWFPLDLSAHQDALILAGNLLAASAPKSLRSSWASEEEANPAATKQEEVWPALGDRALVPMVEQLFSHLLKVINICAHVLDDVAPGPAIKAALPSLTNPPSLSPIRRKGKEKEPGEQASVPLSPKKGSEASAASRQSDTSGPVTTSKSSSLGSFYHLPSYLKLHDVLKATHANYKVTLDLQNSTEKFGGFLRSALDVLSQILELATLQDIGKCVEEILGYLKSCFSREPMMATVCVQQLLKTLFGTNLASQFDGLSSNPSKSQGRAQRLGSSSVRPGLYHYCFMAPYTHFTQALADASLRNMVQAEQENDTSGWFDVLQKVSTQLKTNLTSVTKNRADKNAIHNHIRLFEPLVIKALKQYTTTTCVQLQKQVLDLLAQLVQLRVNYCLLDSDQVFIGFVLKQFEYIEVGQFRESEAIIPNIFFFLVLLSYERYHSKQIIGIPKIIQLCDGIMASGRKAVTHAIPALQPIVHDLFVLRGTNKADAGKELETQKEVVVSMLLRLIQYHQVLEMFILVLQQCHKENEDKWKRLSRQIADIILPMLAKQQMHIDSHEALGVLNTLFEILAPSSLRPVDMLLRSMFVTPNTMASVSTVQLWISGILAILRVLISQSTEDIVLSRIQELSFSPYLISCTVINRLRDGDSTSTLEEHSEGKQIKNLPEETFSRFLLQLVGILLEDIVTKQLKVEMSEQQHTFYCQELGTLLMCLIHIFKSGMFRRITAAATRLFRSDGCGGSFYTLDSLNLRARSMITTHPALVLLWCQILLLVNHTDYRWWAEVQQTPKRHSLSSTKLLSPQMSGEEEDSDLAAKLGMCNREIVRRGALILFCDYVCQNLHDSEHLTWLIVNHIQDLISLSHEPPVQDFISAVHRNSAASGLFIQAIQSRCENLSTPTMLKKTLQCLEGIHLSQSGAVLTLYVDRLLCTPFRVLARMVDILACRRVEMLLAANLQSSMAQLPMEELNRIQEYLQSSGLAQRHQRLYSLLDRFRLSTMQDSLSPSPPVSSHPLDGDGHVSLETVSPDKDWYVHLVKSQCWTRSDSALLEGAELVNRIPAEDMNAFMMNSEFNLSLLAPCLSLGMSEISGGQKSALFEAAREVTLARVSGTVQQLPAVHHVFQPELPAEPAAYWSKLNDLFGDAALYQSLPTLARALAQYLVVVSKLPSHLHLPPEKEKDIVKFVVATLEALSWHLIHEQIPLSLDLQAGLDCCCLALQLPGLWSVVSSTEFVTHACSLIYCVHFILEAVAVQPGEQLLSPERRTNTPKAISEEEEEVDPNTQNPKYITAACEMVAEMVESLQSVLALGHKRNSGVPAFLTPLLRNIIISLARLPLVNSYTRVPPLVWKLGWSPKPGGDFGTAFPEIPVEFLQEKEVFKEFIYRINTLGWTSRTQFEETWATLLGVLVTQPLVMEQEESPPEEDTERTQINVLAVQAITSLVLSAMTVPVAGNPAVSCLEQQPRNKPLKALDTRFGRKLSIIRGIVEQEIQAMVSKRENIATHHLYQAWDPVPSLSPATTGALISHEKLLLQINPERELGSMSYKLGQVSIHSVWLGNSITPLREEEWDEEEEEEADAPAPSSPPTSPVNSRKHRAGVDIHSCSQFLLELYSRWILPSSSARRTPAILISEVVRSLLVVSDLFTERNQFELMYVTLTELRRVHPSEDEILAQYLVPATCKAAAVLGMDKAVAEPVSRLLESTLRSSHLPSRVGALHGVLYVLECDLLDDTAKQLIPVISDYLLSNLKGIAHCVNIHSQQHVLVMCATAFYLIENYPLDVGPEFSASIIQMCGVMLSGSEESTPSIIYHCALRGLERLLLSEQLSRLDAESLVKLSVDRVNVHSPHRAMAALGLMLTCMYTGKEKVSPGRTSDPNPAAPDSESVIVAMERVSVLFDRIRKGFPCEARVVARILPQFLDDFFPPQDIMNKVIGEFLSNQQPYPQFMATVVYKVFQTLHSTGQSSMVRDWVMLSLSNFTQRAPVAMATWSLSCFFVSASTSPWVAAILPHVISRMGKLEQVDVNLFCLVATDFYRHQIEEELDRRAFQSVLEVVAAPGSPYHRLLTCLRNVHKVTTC

The assay addresses Huntingtin (Homo sapiens) (UniProt P42858). Briefly: mutant huntingtin-calmodulin interaction inhibitors – biochemical, AlphaScreen, primary screen (AID 1671202).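 Also: 0% = both proteins with DMSO and 100% = one protein alone.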 To be noted: AlphaScreen His-mHTT/GST-CaM binding, luminescence; at 15 µM, stronger effect = higher value. On the technique in general: Alpha assays give light when donor and acceptor beads are brought close together.
For orientation: inhibition means the relative decrease from the control value, in per cent. Turning to `CCOc1ccc(CC(=O)N2CC3CC2CC3NC(=O)c2ccccc2)cc1` (stereo not given), the inhibition is 5.36% (inactive).
As for `COc1ccc(C)cc1NC(=O)N1CCC2(CC1)Nc1cc(F)ccc1-n1cccc12`, the figure is 54% (active); as for `COc1ccc(C2=NOC(C(=O)N3CCC4(CC3)OCCO4)C2)cc1OC` (stereo not given), -8.22% (inactive); as for `Fc1cnc(N2CCOCC2)nc1NCc1ccccc1`, 0.7% (inactive).
The value for `Cc1nc(C2CCN(C(=O)c3cccc(F)c3)CC2)sc1C(=O)NCc1cccnc1` was 9.99% (inactive); that for `CCN(CC)CCNC(=O)C1CCN(c2nnc3ccccn23)CC1` was 5.6% (inactive).
Turning to `COCCN1C(=O)c2ccccc2C(C(=O)NCC2CCCO2)C1c1ccc(F)cc1` (stereo not given), the inhibition was 0% (inactive).
For `Cc1ccc(C(=O)N2CCC(CCNS(=O)(=O)Cc3ccccc3)CC2)cc1`, the inhibition was 44.2% (inactive).
As for `CC(C)n1c(C2CCN(C(=O)C3(c4ccccc4)CC3)C2)nc2ccncc21` (stereo not given), the inhibition was 1.58% (inactive).
In the case of `C#CCOc1ccc(/C=C2\NC(=O)N(CC(=O)Nc3cccc(C)c3)C2=O)cc1OC`, the inhibition is 3% (inactive).
As for `CCc1ccc(/C=C2\C(=O)Nc3ccc(F)cc32)cc1`, the figure is 66% (active); as for `CCCCN(CC)C(=O)c1c[nH]c2ccc(S(=O)(=O)Nc3ccccc3F)cc2c1=O`, 14% (inactive).
As to `O=C(Cc1ccccc1)ON=C1C=CC(=NOC(=O)c2ccccc2)C=C1`, the inhibition was 14% (inactive).
The value for `COc1ccc(/C=C2/C(=O)N(c3ccccc3)N=C2C)c(OC)c1` was 25% (inactive).
In the case of `CCOc1ccccc1C1CC(c2ccccc2)Nc2nc(N)nn21` (stereo not given), the inhibition is 18.6% (inactive).
The value for `CCOc1cccc2cc(C(=O)Nc3nnc(-c4csc(C)n4)o3)oc12` was 54.6% (active); that for `Cc1ccccc1NC(=O)CSc1nnc(-c2ccco2)n1C` was 1% (inactive).
The value for `COc1cc(C(=O)Nc2cccc3nsnc23)cc(OC)c1OC` was -8.5% (inactive).
Consider `Clc1ncnc2sc3c(c12)CCCCC3`, for which the inhibition is -7.58% (inactive).
The value for `N#Cc1ccc(CSc2ncccn2)cc1` was -1.95% (inactive).
The value for `CN(C)c1ccc(CNCC23CC4CC(C2)CC(c2ccccc2)(C4)C3)cc1` was 100% (active); that for `COc1ccc2c(c1)C1=NN(C(C)=O)C(c3cccc([N+](=O)[O-])c3)C1CC2` (stereo not given) was 3% (inactive).
`COc1ccc(-c2c(-c3ccc(OC)cc3O)nc(C)nc2C(F)(F)F)cc1`: the inhibition is -2.9% (inactive).
The value for `O=[N+]([O-])c1ccc(CN2CC(N3CCC(c4ccccc4)CC3)CS2(=O)=O)cc1` (stereo not given) was 50.1% (active).
As to `CC1=C(C(=O)Nc2cccnc2)C(c2ccccn2)n2nc(SCc3ccccc3)nc2N1` (stereo not given), the inhibition was 5% (inactive).
As for `O=C1c2ccccc2C(=O)N1CN(C(=O)c1ccc([N+](=O)[O-])cc1)c1ccc(F)cc1`, the figure is 1% (inactive); as for `COc1ccc(-n2ncc3c(N4CCc5ccccc54)ncnc32)cc1`, 11% (inactive).
As for `O=C(CSc1nnc(-c2ccco2)c(-c2ccco2)n1)Nc1ccc(Br)cc1`, the figure is 79% (active); as for `COc1ccc(-c2csc(Nc3ccc(O)cc3)n2)cc1`, 61.1% (active).
The value for `CC1(C)CC(=O)c2sc(NC(=O)C(C)(C)Oc3ccc(Cl)cc3)nc2C1` was -1% (inactive).
Regarding `CN(C)C(=O)C1CCN(c2nc3ccc(-c4cccc(F)c4)nc3s2)CC1`, the inhibition was 0.2% (inactive).
For `Cc1nc(N=C(N)N)nc2c(C)cccc12`, the inhibition is 25.3% (inactive).
The value for `Cc1noc(C)c1S(=O)(=O)N1CCC(CC(=O)N2CCN(C(=O)C3CC3)CC2)CC1` was 5.24% (inactive); that for `Cc1ccc2cc3cc(C(=O)N(C)c4ccc(Br)cc4)oc3nc2c1` was -8% (inactive).
With `O=C(Nc1cccs1)N1CCN(c2ccc(-c3ccco3)nn2)CC1`, the inhibition was 52% (active).
